High-throughput results deposited in PubChem BioAssay by several laboratories.
Mtb hypoxia rep: inhibitors of hypoxia-regulated fluorescent reporter in Mycobacterium tuberculosis. M. tuberculosis hypoxia-regulated fluorescent reporter, fluorescence. fluorescence inhibition, % (test concentration not listed). 0.1% of 300,000 active. AID 1159583; in the data active = fluorescence inhibition mostly above about 23%, no sharp cut-off; inactive = mostly below about 17%
Vc quorum ag-1: induces V. cholerae light production without autoinducers | V. cholerae BH1578 lux reporter, luminescence, 6 h | activation, % at 18.7 µM | 0.16% of 350,000 active; in the data active = activation mostly above about 9.7%, no sharp cut-off
Yp Topo-I inh: inhibitors of Yersinia pestis topoisomerase I | activity, % at 10 µM | 0.064% of 360,000 active | Y. pestis Topo-I cleavage product accumulation, plate reader; in the data active = activity above about 50%, passing the limit was not always enough
Vc quorum ag-2: induces V. cholerae light production without autoinducers; shares compounds with Vc quorum ag-1; V. cholerae BH1578 lux reporter, luminescence, 6 h; activation, % at 50 µM; 620 tested, under 10 active; AID 602243; call rule not given here
HeLa tox: kills HeLa cells within 24 hours | shares compounds with Vc quorum ag-1 | HeLa viability, CellTiter-Glo ATP luminescence | activity change, negative = cytotoxicity, % at 35 µM | 25 tested, under 10 active | AID 624140;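 active = signal drop with fitted half-maximal concentration at or below twice the highest valid dose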
An asterisk follows results filed as active. A selection: hits, their analogues and other compounds. The true share with any hit is near 0.29%.

For Cc1cc(=O)oc2ccc(OCc3ccccc3)cc12 the results were Mtb hypoxia rep 3, Yp Topo-I inh 2 and Vc quorum ag-2 inactive.
COC(=O)C1=C(C)N=C2SCCC(=O)N2C1c1cc(Br)ccc1OC (configuration not stated) was read as Mtb hypoxia rep 10, Vc quorum ag-1 2 and Yp Topo-I inh 6.
For Cc1cccn2c(=O)c(C=NO)c(Nc3ccccc3F)nc12 the results were Mtb hypoxia rep 8.
Screening CCCOc1ccc(N2C(=O)CC(S/C(N)=N/N=C(C)c3cccs3)C2=O)cc1 (configuration not stated) returned Mtb hypoxia rep 1.
For CC1CCCN(C(=O)c2ccc3c(=O)n(Cc4ccc5c(c4)OCO5)c(=S)[nH]c3c2)C1 (configuration not stated) the results were Mtb hypoxia rep 0, Vc quorum ag-1 2, Yp Topo-I inh -4 and Vc quorum ag-2 4.
c1ccc(-n2nnnc2SCc2ccccn2)cc1 was read as Mtb hypoxia rep -2, Vc quorum ag-1 inactive and Yp Topo-I inh -1.
`CCCCCCCCCCCCN1C(CC(=O)OC)c2cc(C(F)(F)F)ccc2S1(=O)=O` (configuration not stated) gave Mtb hypoxia rep 4.
CCC[C@@H]1C[C@@H](C(=O)NC(C(C)Cl)[C@H]2O[C@H](SC)[C@H](O)[C@@H](O)[C@H]2O)N(C)C1 (some centres not stated) was read as Vc quorum ag-1 -1 and Yp Topo-I inh -11.
Screening CC(=O)Nc1ccc(C2=CC(=O)C[C@H](c3ccc4c(c3)OCO4)C2)cc1 returned Mtb hypoxia rep 12, Vc quorum ag-1 -1 and Yp Topo-I inh 19.
O=C1CN(C(=O)COC(=O)c2ccc(Cl)cc2)c2ccccc2N1 was read as Mtb hypoxia rep -4, Vc quorum ag-1 -1 and Yp Topo-I inh 15.
`Cc1ccc2[nH]c3c(c2c1)CCCC3C(N)=O` (configuration not stated) gave Mtb hypoxia rep 7, Vc quorum ag-1 0 and Yp Topo-I inh -4.
For CCOC(=O)Cn1nc(C)n(-c2ccc(Cl)cc2)c1=O the results were Mtb hypoxia rep -3, Vc quorum ag-1 0 and Yp Topo-I inh 0.
Screening CCOC(=O)c1ccccc1NC(=O)COC(=O)CCC(=O)c1ccccc1 returned Mtb hypoxia rep 3, Vc quorum ag-1 inactive and Yp Topo-I inh 15.
`O=C(NN=Cc1c[nH]c2ccccc12)c1ccccc1Cl` gave Mtb hypoxia rep 16.
CCCCCCOc1ccc(N2C(=O)CC(S/C(N)=N/N=C(\C)c3cccs3)C2=O)cc1 (configuration not stated) was read as Vc quorum ag-1 -3 and Yp Topo-I inh 63*.
For Cc1ccc(C2c3c(C)nn(-c4ccc([N+](=O)[O-])cc4)c3N=C3C(=O)Nc4ccccc4N32)cc1 (configuration not stated) the results were Mtb hypoxia rep 40*.
Screening CCCS(=O)(=O)N1CCCC(C(=O)NCCCN(C)Cc2ccccc2)C1 (configuration not stated) returned Mtb hypoxia rep 3, Vc quorum ag-1 17*, Yp Topo-I inh -5 and Vc quorum ag-2 0.
For COc1cccc(CN(C)C(=O)CSC(C)C(=O)Nc2cc(C)on2)c1OC (configuration not stated) the results were Mtb hypoxia rep 1, Vc quorum ag-1 2, Yp Topo-I inh -8 and Vc quorum ag-2 0.
For CCn1nnnc1NCc1cccc(OC)c1 the results were HeLa tox -14.
O=C(NCC(F)(F)F)Nc1ncccn1 was read as Vc quorum ag-1 15*, Yp Topo-I inh 8 and Vc quorum ag-2 2.
Cc1ccccc1OCC(=O)OCC(=O)N1CCCc2ccccc21 was read as Mtb hypoxia rep -2, Vc quorum ag-1 14, Yp Topo-I inh 23 and Vc quorum ag-2 0.
Cc1n[nH]c(C)c1CCCCOc1ccccc1[N+](=O)[O-] was read as Mtb hypoxia rep 5, Vc quorum ag-1 -1 and Yp Topo-I inh 13.
O=C(NN=Cc1cccs1)C1COc2ccccc2O1 (configuration not stated) was read as Mtb hypoxia rep 12.
For COCC(C)NC(=O)c1ccc2c(c1)S(=O)(=O)c1ccccc1C2=O (configuration not stated) the results were Mtb hypoxia rep 1, Vc quorum ag-1 0 and Yp Topo-I inh 6.
`Cc1cccc(-c2noc(CN(C(=O)C34CC5CC(CC(C5)C3)C4)C(C)C)n2)c1` gave Vc quorum ag-1 18*, Yp Topo-I inh 1 and Vc quorum ag-2 0.
Screening CC(C)(C)NC(=O)c1nn(Cc2ccccc2)c(=O)c2ccccc12 returned Mtb hypoxia rep -6, Vc quorum ag-1 0 and Yp Topo-I inh 0.
`CCN(CC)S(=O)(=O)c1cccc(C(=O)OCC(=O)C23CC4CC(CC(C4)C2)C3)c1` gave Mtb hypoxia rep -1, Vc quorum ag-1 14, Yp Topo-I inh 0 and Vc quorum ag-2 1.
Screening CCOC(=O)c1cnc(SCC(=O)OCC(=O)N(CC)C2CCS(=O)(=O)C2)nc1N (configuration not stated) returned Mtb hypoxia rep 5, Vc quorum ag-1 0 and Yp Topo-I inh -1.
Screening COc1ccc(-c2nnn(CC(=O)c3ccc4c(c3)OCCO4)n2)cc1OC returned Mtb hypoxia rep 4, Vc quorum ag-1 5.6*, Yp Topo-I inh 6 and Vc quorum ag-2 0.
For COCc1c(Br)c(C)nc(OCC(=O)NN=Cc2ccco2)c1C#N the results were Mtb hypoxia rep 3.
`Cc1ccc(N(C(C)C(=O)N2CCCCC2)S(C)(=O)=O)cc1C` (configuration not stated) gave Mtb hypoxia rep -4, Vc quorum ag-1 25*, Yp Topo-I inh 8 and Vc quorum ag-2 0.
For Cc1ccc(OCC(=O)NC2CCS(=O)(=O)C2)c([N+](=O)[O-])n1 (configuration not stated) the results were Mtb hypoxia rep 10, Vc quorum ag-1 12, Yp Topo-I inh 2 and Vc quorum ag-2 0.
CCn1c(SCC(=O)NN=Cc2ccc(C)o2)nnc1-c1ccccc1 was read as Mtb hypoxia rep -1.
`Cc1ccc(S(=O)(=O)NC(CCC(N)=O)C(=O)NCc2ccc3c(c2)OCO3)c(C)c1` (configuration not stated) gave Mtb hypoxia rep 4, Vc quorum ag-1 inactive and Yp Topo-I inh -4.
For COc1ccccc1NC(=O)Cc1ccc(-c2ccccc2)cc1 the results were Mtb hypoxia rep 10, Vc quorum ag-1 active, Yp Topo-I inh 31 and Vc quorum ag-2 inactive.
For CC(C)CC(N)c1cn(C(CCCCN)C(=O)N2CCNCC2)nn1 (configuration not stated) the results were Mtb hypoxia rep 20.
COc1ccc(CC(=O)Nc2nnc(CC(C)C)s2)cc1S(=O)(=O)N1CCOCC1 was read as Mtb hypoxia rep -1, Vc quorum ag-1 inactive and Yp Topo-I inh 8.
`O=C(CSc1nc(=O)n(CCN2CCOCC2)c2c1CCCC2)Nc1ccccc1Cl` gave Vc quorum ag-1 0 and Yp Topo-I inh 9.
`CSCCC(NC(=O)COc1ccccc1)C(=O)N(C)Cc1c(F)cccc1Cl` (configuration not stated) gave Vc quorum ag-1 inactive and Yp Topo-I inh 24.
`CCN(CC)c1ccc(C=NNC(=O)c2cnccn2)cc1` gave Mtb hypoxia rep 3.
O=C(Cc1ccc2ccccc2c1)Nc1ccccc1Br was read as Mtb hypoxia rep 9, Vc quorum ag-1 2 and Yp Topo-I inh -1.
Screening Cc1nc2cc(NC(=O)N3CCCCC3)ccc2n1C returned Mtb hypoxia rep 5, Vc quorum ag-1 0 and Yp Topo-I inh -4.
For O=c1oc(-c2ccccc2)nc2c1C1(CCCCC1)Cc1ccccc1-2 the results were Mtb hypoxia rep 4, Vc quorum ag-1 0 and Yp Topo-I inh -5.
For CCOc1ccc(N2CC(C(=O)Nc3ccc(S(=O)(=O)Nc4ncccn4)cc3)CC2=O)cc1 (configuration not stated) the results were Vc quorum ag-1 3 and Yp Topo-I inh -4.
